Assay results taken from PubChem BioAssay (NCATS).
Calls of active or inactive are those of the source. No rule for the calls is given here.
Potency is read from the fitted curve at half-maximal effect.

These compounds were tested on HIV-1 nucleocapsid protein NCp7 (binding to TG oligonucleotide) (assay: HIV Nucleocapsid (AID 346;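 also: potency is for inhibitors that block NC binding and lower polarization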)). Conditions: HIV-1 NC / fluorescein-TGTGTGTG probe, fluorescence polarization.
Outline: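 HIV-1 NC (100 nM) binding to fluorescein-labelled ssDNA TG4xF (10 nM) in Hepes pH 7.5, 250mM NaCl, 1uM ZnCl2, TCEP and 2-mercaptoethanol; compounds pin-transferred, 1 hr room temperature, fluorescence polarization read on CCD imager.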
In the case of `Cn1c(=O)c(-c2ccc(F)cc2)nc2cnc(Nc3ccccc3)nc21`, the Potency is reported as > 20 µM (inactive).
For `COc1ccccc1CCn1c(=O)c(-c2cccs2)nc2cncnc21`, the Potency was > 20 µM (inactive).
With `CC(C)CN1CCC2(CC1)CCN(C(=O)c1cnccn1)CC2` the Potency was > 20 µM (inactive).
In the case of `Cc1cnc(CNc2ncncc2-c2cccnc2)cn1`, the Potency is reported as > 20 µM (inactive).
`COc1cccc(Cn2c(=O)c(C)nc3cnc(OC)nc32)c1` was tested, and the Potency was > 20 µM (inactive).
For `O=C(c1cccc(F)c1)N1CCC2(CCCN(c3ncccn3)C2)CC1`, the Potency was > 20 µM (inactive).
For `COC(=O)N1CCC[C@@]2(CCN(c3ccncc3)C2)C1`, the Potency was > 20 µM (inactive).
In the case of `COCC(=O)N1CCC[C@@]2(CCN(C(=O)Nc3cccc(F)c3)C2)C1`, the Potency is reported as > 20 µM (inactive).
In the case of `Cc1cccc(CNc2ncncc2-c2ccc3c(c2)OCO3)c1`, the Potency is reported as > 20 µM (inactive).
In the case of `COCCn1c(=O)c(-c2ccc(OC)cc2)nc2cnc(N3CCOCC3)nc21`, the Potency is reported as > 20 µM (inactive).
`O=C(c1ccco1)N1CCC2(CCN(Cc3ccccc3)CC2)CC1` was tested, and the Potency was > 20 µM (inactive).
With `COc1ccc(Oc2ncc3nc(C)c(=O)n(Cc4cccc(OC)c4)c3n2)cc1` the Potency was > 20 µM (inactive).
With `O=c1c(-c2ccc(F)c(F)c2)nc2cncnc2n1Cc1ccccc1Cl` the Potency was > 20 µM (inactive).
For `COc1ccccc1CNc1ncncc1-c1ccccc1C(F)(F)F`, the Potency was > 20 µM (inactive).
With `CCNc1ncc2nc(CCc3ccccc3)c(=O)n(Cc3cccc(OC)c3)c2n1` the Potency was > 20 µM (inactive).
For `c1ncc(-c2ccoc2)c(NC2CC2)n1`, the Potency was > 20 µM (inactive).
In the case of `COCC(=O)N1CCC2(CCN(Cc3nccs3)CC2)CC1`, the Potency is reported as > 20 µM (inactive).
`Cc1noc(C)c1C(=O)N1CCC2(CC1)CN(c1ncccn1)C2` was tested, and the Potency was > 20 µM (inactive).
For `COCCn1c(=O)c(-c2ccc(OC)cc2)nc2cnc(N3CCN(C)CC3)nc21`, the Potency was > 20 µM (inactive).
`CS(=O)(=O)N1CCC[C@@]2(CCN(Cc3ccccc3)C2)C1` was tested, and the Potency was > 20 µM (inactive).
For `COCCn1c(=O)c(CCc2ccccc2)nc2cnc(N3CCOCC3)nc21`, the Potency was > 20 µM (inactive).
For `O=c1c(CCc2ccccc2)nc2cnc(N3CCNCC3)nc2n1CCc1ccccc1`, the Potency was > 20 µM (inactive).
In the case of `CN(C)c1ncc2nc(-c3ccc(Cl)cc3)c(=O)n(C3CC3)c2n1`, the Potency is reported as > 20 µM (inactive).
In the case of `COc1ncc2nc(-c3cccs3)c(=O)n(Cc3cccs3)c2n1`, the Potency is reported as > 20 µM (inactive).
With `N#CCCn1c(=O)c(-c2ccccc2)nc2cnc(Oc3ccccc3)nc21` the Potency was > 20 µM (inactive).
In the case of `Clc1ccccc1-c1nc(NCCN2CCOCC2)c2ccccc2n1`, the Potency is reported as > 20 µM (inactive).
With `N#Cc1ccccc1-c1ccc2ncnc(N3CCNCC3)c2c1` the Potency was > 20 µM (inactive).
In the case of `CNc1ccnc(-c2c(C)noc2C)n1`, the Potency is reported as > 20 µM (inactive).
For `O=C(c1cccc(F)c1)N1CCC2(CC1)CCN(c1ccccn1)CC2`, the Potency was > 20 µM (inactive).
In the case of `COC(=O)N1CCC2(CC1)CN(C(=O)Nc1cccc(C#N)c1)C2`, the Potency is reported as > 20 µM (inactive).
`COc1ncc2nc(-c3cc(F)cc(F)c3)c(=O)n(Cc3cccs3)c2n1` was tested, and the Potency was > 20 µM (inactive).
`COc1ccc(C(=O)N2CCC3(CCCN(C)C3)CC2)cc1` was tested, and the Potency was > 20 µM (inactive).
`O=c1c(CCc2ccccc2)nc2cncnc2n1Cc1ccccc1Cl` was tested, and the Potency was > 20 µM (inactive).
In the case of `CN(C)c1ccc(-c2cncnc2-n2ccnc2)cc1`, the Potency is reported as > 20 µM (inactive).
In the case of `O=C(Nc1ccccc1)N1CC[C@@]2(CCCN(C(=O)c3ccncc3)C2)C1`, the Potency is reported as > 20 µM (inactive).
In the case of `CN(C)c1ccc(-c2nccc(Nc3ccc(F)cc3)n2)cc1`, the Potency is reported as > 20 µM (inactive).
For `COc1cccc(Nc2ncc3nc(-c4ccc(Cl)cc4)c(=O)n(C4CC4)c3n2)c1`, the Potency was > 4 µM (inactive).
`CN1CCCC2(CCN(C(=O)c3cccc(F)c3)CC2)C1` was tested, and the Potency was > 20 µM (inactive).
`CN(C)c1ccc(-c2ccc3ncnc(NC4CC4)c3c2)cc1` was tested, and the Potency was > 20 µM (inactive).
In the case of `Cn1cccc1C(=O)N1CCC[C@@]2(CCN(Cc3ccc(C#N)cc3)C2)C1`, the Potency is reported as > 20 µM (inactive).
